Experimental data taken from PubChem BioAssay (EPA / NIEHS).
Inconclusive results are not listed. Calls of active or inactive are those of the source. How the source made its calls, unless noted: active means hit-call score of the fitted dose curve at least 0.9, where 1 is the maximum; inconclusive means response in the unintended direction; inactive means score below 0.9.

Columns and labels:
PGR (gene 5241) [1] = biological target: PGR (gene 5241) (UniProt P06401); test: TOX21_PR_BLA_Followup_Antagonist_ratio: Tox21 HEK293 Progesterone Receptor (PR) Antagonism Beta-lactamase Follow-Up Assay, Ratio (AID 2283934)
Method in brief: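 PR-UAS-bla HEK293T cells in medium with 2% charcoal-stripped FBS were treated with compounds plus 1 nM (final) promegestone (R5020) for 16 hr at 37C. LiveBLAzer B/G FRET substrate was then added for 2 h at room temperature; signal is cleaved/uncleaved substrate ratio versus DMSO.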

[2] = TOX21_PR_BLA_Followup_Agonist_viability: Viability Assessment in the Tox21 HEK293 Progesterone Receptor (PR) Agonism Beta-lactamase Follow-Up Assay (AID 2283935);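 further: signal loss means lower viability so actives are cytotoxic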
Method in brief: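 PR-UAS-bla HEK293T cells in 2% charcoal-stripped FBS medium, compound added after 6 hr plating, 16 hr at 37C/5% CO2. After bla FRET read, CellTiter-Glo added; luminescence read after 30 min at room temperature; signal loss marks cytotoxicity.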

PGR (gene 5241) [3] = biological target: PGR (gene 5241) (UniProt P06401); test: TOX21_PR_LUC_Followup_Antagonist: Tox21 HEK293 Progesterone Receptor (PR) Antagonism Luciferase Follow-Up Assay (AID 2283938);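 further: curve fitted upward as signal gain over DMSO baseline despite antagonist label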
Method in brief: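 Luminescence from ONE-Glo reagent, measured after 30 min at room temperature, served as readout. Cells (HEK293 carrying PR-A-luc) had been treated 16 h at 37C with DMSO-dissolved compounds. Activity was fitted against DMSO controls.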

[4] = TOX21_PR_LUC_Followup_Antagonist_viability: Viability Assessment in the Tox21 HEK293 Progesterone Receptor (PR) Antagonism Luciferase Follow-Up Assay (AID 2283940)
Method in brief: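 HEK293-PR-A-luc cells, precultured 5 days in assay medium with 10% charcoal-stripped FBS, were seeded at 3,000 cells/well, treated with compounds in DMSO for 16 h at 37C, and viability was read as cellular ATP by CellTiter-Glo luminescence.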

[5] = TOX21_PR_LUC_Followup_Agonist_viability: Viability Assessment in the Tox21 HEK293 Progesterone Receptor (PR) Agonism Luciferase Follow-Up Assay (AID 2283941);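 further: loss of signal means cytotoxicity so actives lower viability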
Method in brief: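 HEK293-PR-A-luc cells, pre-cultured 5 days in 10% charcoal-stripped FBS, were seeded at 3,000 cells/well, rested 5 h at 37C, then given compound in DMSO for 16 h at 37C. Cellular ATP was read by CellTiter-Glo luminescence; signal loss indicates cytotoxicity.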

[6] = biological target: T1, Thyroid hormone receptor alpha (Rattus norvegicus) + Thyroid hormone receptor beta (Rattus norvegicus) (UniProt P18113+P63059); test: TOX21_TR_LUC_GH3_Agonist_Followup: Tox21 GH3 Thyroid Hormone Receptor Agonism Luciferase Follow-Up Assay (AID 2283939)
Method in brief: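 Rat GH3 cells (1,500/well) in serum-free assay medium, treated with 15-point series, 92 uM to 5 nM final, for 24 h at 37C. Luciferase via ONE-Glo luminescence; gain of signal fitted against DMSO, T3 positive control.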

THRA (gene 7067) [7] = biological target: THRA (gene 7067) (UniProt P10827); test: TOX21_TRA_COA_Agonist_Followup_ratio: Tox21 Thyroid Hormone Receptor alpha Agonism through Coactivator Recruitment Follow-Up Assay, Ratio (AID 2283948; active means hit-call score of the fitted dose curve at least 0.9, where 1 is the maximum; inactive means score below 0.9)
Method in brief: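 GST-TRa LBD 2.5 nM + 0.10% BSA + cpd; add fluorescein-SRC-2 200 nM, Tb-anti-GST 2 nM. TR-FRET ex 340, em 520/495 ratio. Norm: DMSO 0%, T3 100%; gain-of-signal fit.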

THRB (gene 7068) [8] = biological target: THRB (gene 7068) (UniProt P10828); test: TOX21_TRB_BLA_Agonist_Followup_ratio: Tox21 Thyroid Hormone Receptor beta Agonism Beta-lactamase (BLA) Follow-Up Assay, Ratio (AID 2283954)
Method in brief: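 Human TRβ LBD–GAL4 DBD fusion in GeneBLAzer UAS-bla HEK293T cells; 11 concentrations in triplicate, 18 h at 37°C/5% CO2, T3 as agonist control. CCF4-AM substrate 2 h at room temperature; 460:530 nm ratio fitted for gain of signal versus DMSO.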

[9] = TOX21_TRB_BLA_Agonist_Followup_viability: Viability Assessment in the Tox21 Thyroid Hormone Receptor beta Agonism Beta-lactamase (BLA) Follow-Up Assay (AID 2283956)
Method in brief: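 TRb-bla HEK293T cells (GAL4-DBD/human TRb LBD) in 2% charcoal-stripped FBS medium were exposed 18 h at 37C to 11 concentrations in triplicate. CellTiter-Glo ATP luminescence was read after 30 min at room temperature, with bidirectional fitting against DMSO.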

THRB (gene 7068) [10] = biological target: THRB (gene 7068) (UniProt P10828); test: TOX21_TRB_COA_Agonist_Followup_ratio: Tox21 Thyroid Hormone Receptor beta Agonism through Coactivator Recruitment Follow-Up Assay, Ratio (AID 2283963; active means hit-call score of the fitted dose curve at least 0.9, where 1 is the maximum; inactive means score below 0.9)
Method in brief: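 Cell-free TR-FRET coactivator recruitment: GST-tagged TRβ LBD (5.0 nM) with 0.10% BSA incubated with compound, then fluorescein-SRC-2 peptide (200 nM) and Tb-anti-GST antibody (2 nM) added. 520:495 nm ratio normalized to DMSO (0%) and T3 (100%).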

[11] = biological target: Retinoic acid receptor RXR-alpha (Homo sapiens) (UniProt P19793); test: TOX21_TR_RXR_BLA_Agonist_Followup_ratio: Tox21 Thyroid Hormone Receptor beta Retinoid X Receptor alpha (RXRa) Agonism Beta-lactamase (BLA) Follow-Up Assay, Ratio (AID 2283968)
Method in brief: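 RXRa-UAS-bla HEK293T cells (GAL4 beta-lactamase reporter) were treated with compounds at 11 concentrations in triplicate for 16 h at 37C/5% CO2, then loaded with CCF4-AM substrate for 2 h at room temperature; activity is the 460:530 nm ratio versus DMSO baseline.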

[12] = CEETOX_H295R_PROG_noMTC: CeeTox H295R High-throughput Steroidogenesis Assay for Progesterone (PROG), maximum tolerated concentration (MTC) filtered results only (AID 2283920; active means hit-call score of the fitted dose curve at least 0.9, where 1 is the maximum; inactive means score below 0.9); settings: actives raise or lower the signal
Method in brief: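 H295R human adrenal cells were prestimulated 48 h with 10 uM forskolin, then exposed 48 h to test chemical (0.1% DMSO final). Progesterone in medium was quantified by HPLC-MS/MS; bidirectional fitting versus DMSO, concentrations not MTC-filtered.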

[13] = CEETOX_H295R_ESTRONE_noMTC: CeeTox H295R High-throughput Steroidogenesis Assay for Estrone, maximum tolerated concentration (MTC) filtered results only (AID 2283921; active means hit-call score of the fitted dose curve at least 0.9, where 1 is the maximum; inactive means score below 0.9); settings: actives raise or lower the signal
Method in brief: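 H295R cells prestimulated 48 h with 10 uM forskolin, then exposed 48 h to chemical in 0.1% DMSO; medium estrone measured by HPLC-MS/MS after MTBE extraction and dansyl derivatization, fitted bidirectionally versus DMSO without MTT-based MTC filtering.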

[14] = TOX21_PR_BLA_Followup_Antagonist_viability: Viability Assessment in the Tox21 HEK293 Progesterone Receptor (PR) Antagonism Beta-lactamase Follow-Up Assay (AID 2283936);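 further: hits lower the luminescence signal meaning cytotoxicity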
Method in brief: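 PR-UAS-bla HEK293T cells (3,000/well, 2% charcoal-stripped FBS) given compound plus R5020 agonist, 16 h at 37C. CellTiter-Glo added after bla read, 30 min at room temperature; luminescence loss indicates cytotoxicity.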

PGR (gene 5241) [15] = biological target: PGR (gene 5241) (UniProt P06401); test: TOX21_PR_LUC_Followup_Agonist: Tox21 HEK293 Progesterone Receptor (PR) Agonism Luciferase Follow-Up Assay (AID 2283937; active means hit-call score of the fitted dose curve at least 0.9, where 1 is the maximum; inactive means score below 0.9)
Method in brief: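 HEK293-PR-A-luc cells, pre-cultured 5 days in medium with 10% charcoal-stripped FBS, were seeded at 3,000 cells/well, rested 5 h at 37C, then exposed to compounds 16 h at 37C; luciferase read by ONE-Glo luminescence after 30 min.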

[16] = biological target: T1, Thyroid hormone receptor alpha (Rattus norvegicus) + Thyroid hormone receptor beta (Rattus norvegicus); test: TOX21_TR_LUC_GH3_Antagonist_Followup: Tox21 GH3 Thyroid Hormone Receptor Antagonism Luciferase Follow-Up Assay (AID 2283942)
Method in brief: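 Rat pituitary GH3 cells with a TRα/TRβ-driven luciferase reporter, 5 h attachment, then 15 concentrations (92 uM to 5nM final) plus 1.0 nM T3 agonist, 24 h at 37C/5% CO2. ONE-Glo luminescence; signal change fitted against DMSO baseline.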

THRB (gene 7068) [17] = biological target: THRB (gene 7068) (UniProt P10828); test: TOX21_TRB_BLA_Antagonist_Followup_ratio: Tox21 Thyroid Hormone Receptor beta Antagonism Beta-lactamase (BLA) Follow-Up Assay, Ratio (AID 2283958)
Method in brief: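 GAL4-DBD/human TRβ-LBD fusion in GeneBLAzer UAS-bla HEK293T cells, 3,000 cells/well in phenol red-free DMEM with 2% charcoal-stripped FBS; compounds at 11 concentrations in triplicate, 18 h at 37C. CCF4-AM substrate 2 h, 460:530 nm ratio relative to DMSO.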

[18] = TOX21_TRB_BLA_Antagonist_Followup_viability: Viability Assessment in the Tox21 Thyroid Hormone Receptor beta Antagonism Beta-lactamase (BLA) Follow-Up Assay (AID 2283961)
Method in brief: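 Viability read as CellTiter-Glo ATP luminescence (loss of signal = cytotoxicity) in the same plates as the TRβ-bla readout. TRβ-LBD/GAL4 UAS-bla HEK293T cells were exposed to compounds, 11 concentrations in triplicate, for 18 h at 37C/5% CO2.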

THRB (gene 7068) [19] = biological target: THRB (gene 7068) (UniProt P10828); test: TOX21_TRB_COA_Antagonist_Followup_ratio: Tox21 Thyroid Hormone Receptor beta Antagonism through Coactivator Recruitment Follow-Up Assay, Ratio (AID 2283967)
Method in brief: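 Cell-free TR-FRET coactivator recruitment with GST-tagged TRβ LBD (5.0 nM) and fluorescein-labeled SRC-2 peptide (200 nM) detected by terbium anti-GST antibody (2 nM). The 520:495 nm emission ratio was normalized to DMSO (0%) and T3 (100%).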

THRA (gene 7067) [20] = biological target: THRA (gene 7067) (UniProt P10827); test: TOX21_TRA_COA_Antagonist_Followup_ratio: Tox21 Thyroid Hormone Receptor alpha Antagonism through Coactivator Recruitment Follow-Up Assay, Ratio (AID 2283953)
Method in brief: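 This follow-up to the GH3 luciferase screen checks specificity in a cell-free format. It measures SRC-2 coactivator peptide binding to TRα LBD by TR-FRET and scores loss of ratio signal relative to DMSO.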

Sequence of PGR (gene 5241) (P06401 whole entry, looked up): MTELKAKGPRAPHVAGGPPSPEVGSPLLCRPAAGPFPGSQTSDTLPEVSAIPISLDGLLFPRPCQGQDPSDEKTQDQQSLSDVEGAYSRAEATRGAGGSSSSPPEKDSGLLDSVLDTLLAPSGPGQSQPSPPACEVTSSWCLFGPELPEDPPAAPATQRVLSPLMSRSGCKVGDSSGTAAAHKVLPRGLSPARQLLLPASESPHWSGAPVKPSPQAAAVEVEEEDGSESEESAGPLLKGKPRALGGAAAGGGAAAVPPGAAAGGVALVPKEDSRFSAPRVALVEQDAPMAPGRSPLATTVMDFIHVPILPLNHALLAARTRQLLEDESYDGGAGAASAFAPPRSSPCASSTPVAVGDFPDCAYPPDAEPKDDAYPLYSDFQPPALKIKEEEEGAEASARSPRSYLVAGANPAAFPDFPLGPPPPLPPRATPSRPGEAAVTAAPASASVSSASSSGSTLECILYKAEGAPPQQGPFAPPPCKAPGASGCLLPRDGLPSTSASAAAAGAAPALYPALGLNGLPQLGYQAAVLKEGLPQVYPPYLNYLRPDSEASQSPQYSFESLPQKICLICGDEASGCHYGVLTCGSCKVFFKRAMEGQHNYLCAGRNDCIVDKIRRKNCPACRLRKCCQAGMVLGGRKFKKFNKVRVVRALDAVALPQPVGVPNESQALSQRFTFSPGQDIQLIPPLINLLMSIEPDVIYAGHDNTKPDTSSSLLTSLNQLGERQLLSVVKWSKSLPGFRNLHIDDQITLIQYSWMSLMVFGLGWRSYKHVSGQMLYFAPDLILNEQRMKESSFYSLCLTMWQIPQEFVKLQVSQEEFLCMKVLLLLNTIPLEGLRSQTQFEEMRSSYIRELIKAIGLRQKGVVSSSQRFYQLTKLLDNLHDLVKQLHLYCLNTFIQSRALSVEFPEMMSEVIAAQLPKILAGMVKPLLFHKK
Sequence of THRB (gene 7068) (P10828 whole entry, looked up, the tested form may be a part): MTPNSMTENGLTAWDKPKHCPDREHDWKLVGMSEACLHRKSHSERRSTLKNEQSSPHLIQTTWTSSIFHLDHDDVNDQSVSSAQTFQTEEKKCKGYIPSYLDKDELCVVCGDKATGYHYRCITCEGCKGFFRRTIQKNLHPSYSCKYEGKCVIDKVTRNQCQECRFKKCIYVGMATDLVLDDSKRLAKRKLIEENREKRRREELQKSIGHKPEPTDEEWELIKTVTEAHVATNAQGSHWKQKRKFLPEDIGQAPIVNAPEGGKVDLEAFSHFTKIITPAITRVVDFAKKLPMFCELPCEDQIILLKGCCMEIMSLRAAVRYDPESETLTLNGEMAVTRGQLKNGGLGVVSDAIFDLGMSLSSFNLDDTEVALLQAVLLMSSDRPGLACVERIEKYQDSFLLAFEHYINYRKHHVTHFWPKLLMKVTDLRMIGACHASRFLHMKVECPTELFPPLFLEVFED
Sequence of THRA (gene 7067) (P10827 whole entry, looked up, the tested form may be a part): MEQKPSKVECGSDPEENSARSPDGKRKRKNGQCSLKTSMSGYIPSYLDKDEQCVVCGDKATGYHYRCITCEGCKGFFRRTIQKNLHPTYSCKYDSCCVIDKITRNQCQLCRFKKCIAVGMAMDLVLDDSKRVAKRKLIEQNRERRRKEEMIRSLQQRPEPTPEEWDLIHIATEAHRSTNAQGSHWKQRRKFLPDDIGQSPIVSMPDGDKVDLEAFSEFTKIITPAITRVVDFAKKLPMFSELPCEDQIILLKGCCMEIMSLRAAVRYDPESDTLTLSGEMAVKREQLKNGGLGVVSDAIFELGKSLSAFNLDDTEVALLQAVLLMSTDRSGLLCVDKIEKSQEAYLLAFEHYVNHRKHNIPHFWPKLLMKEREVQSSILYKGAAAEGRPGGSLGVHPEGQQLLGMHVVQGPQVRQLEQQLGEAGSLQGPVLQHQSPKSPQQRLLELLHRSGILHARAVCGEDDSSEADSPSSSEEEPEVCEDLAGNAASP
Sequence of Retinoic acid receptor RXR-alpha (Homo sapiens) (P19793 whole entry, looked up, the tested form may be a part): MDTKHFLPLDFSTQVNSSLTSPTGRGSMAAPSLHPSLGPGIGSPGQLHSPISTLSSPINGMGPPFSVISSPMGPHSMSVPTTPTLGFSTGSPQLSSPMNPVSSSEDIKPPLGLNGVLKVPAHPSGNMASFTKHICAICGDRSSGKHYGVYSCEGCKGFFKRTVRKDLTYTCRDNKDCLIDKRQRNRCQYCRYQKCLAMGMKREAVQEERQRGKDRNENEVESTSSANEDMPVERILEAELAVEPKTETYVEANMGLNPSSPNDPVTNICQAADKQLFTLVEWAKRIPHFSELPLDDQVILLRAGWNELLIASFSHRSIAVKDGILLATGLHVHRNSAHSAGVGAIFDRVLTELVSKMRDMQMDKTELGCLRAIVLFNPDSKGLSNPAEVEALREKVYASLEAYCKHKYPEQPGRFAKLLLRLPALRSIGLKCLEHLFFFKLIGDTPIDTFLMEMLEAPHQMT
T1 sequence (P63059 whole entry, looked up): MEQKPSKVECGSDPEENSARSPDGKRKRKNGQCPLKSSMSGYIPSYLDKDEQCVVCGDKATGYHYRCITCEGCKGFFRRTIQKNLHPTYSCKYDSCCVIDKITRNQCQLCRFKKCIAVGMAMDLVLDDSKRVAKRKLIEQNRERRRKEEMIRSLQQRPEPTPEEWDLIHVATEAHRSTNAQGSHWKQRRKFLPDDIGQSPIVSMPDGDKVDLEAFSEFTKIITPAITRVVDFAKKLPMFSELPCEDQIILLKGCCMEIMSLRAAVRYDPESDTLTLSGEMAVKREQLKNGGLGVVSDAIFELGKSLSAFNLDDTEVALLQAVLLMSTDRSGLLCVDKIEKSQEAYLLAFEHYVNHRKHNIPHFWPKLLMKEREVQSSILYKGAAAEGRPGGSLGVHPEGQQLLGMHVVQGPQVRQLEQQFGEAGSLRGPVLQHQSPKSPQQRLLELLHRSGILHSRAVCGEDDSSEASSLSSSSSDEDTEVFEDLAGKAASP
T1 sequence (P18113 whole entry, looked up): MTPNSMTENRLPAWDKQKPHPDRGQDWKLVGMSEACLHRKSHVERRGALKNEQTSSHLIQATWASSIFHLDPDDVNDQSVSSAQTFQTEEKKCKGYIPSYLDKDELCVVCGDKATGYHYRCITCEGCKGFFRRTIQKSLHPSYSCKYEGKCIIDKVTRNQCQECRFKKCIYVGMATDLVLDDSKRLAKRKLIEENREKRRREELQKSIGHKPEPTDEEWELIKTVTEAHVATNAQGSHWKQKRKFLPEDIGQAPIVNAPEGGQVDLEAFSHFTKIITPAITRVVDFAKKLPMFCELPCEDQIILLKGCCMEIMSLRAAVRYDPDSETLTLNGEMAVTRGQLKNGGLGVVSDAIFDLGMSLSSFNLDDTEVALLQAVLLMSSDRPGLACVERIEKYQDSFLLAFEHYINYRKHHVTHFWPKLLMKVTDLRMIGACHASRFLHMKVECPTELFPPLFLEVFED

## O=[N+]([O-])c1ccc(Oc2ccc(Cl)cc2Cl)cc1
PGR (gene 5241) [1]
  AC50: 20.6 µM (active)
[2]
  outcome: inactive
PGR (gene 5241) [3]
  outcome: inactive
[4]
  outcome: inactive
[5]
  outcome: inactive

## Cc1ccc(N)cc1
[6]
  outcome: inactive
THRA (gene 7067) [7]
  outcome: inactive
THRB (gene 7068) [8]
  outcome: inactive
[9]
  outcome: inactive
THRB (gene 7068) [10]
  outcome: inactive
[11]
  outcome: inactive

## CCCCCOC(=O)c1ccccc1C(=O)OCCCCC
[12]
  outcome: inactive
[13]
  outcome: inactive

## C[C@]12C=CC3=C4CCC(=O)C=C4CC[C@H]3[C@@H]1CC[C@@H]2O
PGR (gene 5241) [1]
  outcome: inactive
[2]
  outcome: inactive
[14]
  outcome: inactive
PGR (gene 5241) [15]
  AC50: 0.00268 µM (active)
PGR (gene 5241) [3]
  outcome: inactive
[4]
  outcome: inactive
[5]
  outcome: inactive

## CN(C)c1ccc(C(=O)c2ccc(N(C)C)cc2)cc1
[16]
  outcome: inactive
THRB (gene 7068) [17]
  AC50: 2.66 µM (active)
[18]
  outcome: inactive
THRB (gene 7068) [19]
  outcome: inactive

## Brc1ccc(Oc2ccccc2)cc1
[12]
  outcome: inactive

## Clc1ccc(Cl)c(Cl)c1
THRA (gene 7067) [7]
  outcome: inactive
THRB (gene 7068) [8]
  outcome: inactive
[9]
  outcome: inactive
THRB (gene 7068) [10]
  outcome: inactive
[11]
  outcome: inactive

## ClC1=C(Cl)[C@]2(Cl)[C@H]3[C@H]([C@@H]4C=C[C@H]3C4)[C@@]1(Cl)C2(Cl)Cl
PGR (gene 5241) [1]
  AC50: 46.1 µM (active)
[2]
  AC50: 62.6 µM (active)
[14]
  outcome: inactive
PGR (gene 5241) [3]
  AC50: 46.1 µM (active)

## CC(C)COC(=O)c1ccccc1C(=O)OCC(C)C
[12]
  outcome: inactive
[13]
  outcome: inactive

## Clc1ccc(C(c2ccc(Cl)cc2)C(Cl)Cl)cc1
PGR (gene 5241) [1]
  AC50: 31.5 µM (active)
[2]
  outcome: inactive
[14]
  outcome: inactive
PGR (gene 5241) [3]
  AC50: 33.8 µM (active)

## C=CCc1ccc2c(c1)OCO2
[12]
  outcome: inactive

## Clc1ccc(C(c2ccc(Cl)cc2)C(Cl)(Cl)Cl)cc1
PGR (gene 5241) [1]
  AC50: 34.8 µM (active)
[2]
  AC50: 84.9 µM (active)
[14]
  outcome: inactive
PGR (gene 5241) [3]
  AC50: 32.5 µM (active)
[4]
  outcome: inactive
[5]
  outcome: inactive

## COC(=O)Nc1nc2ccccc2[nH]1
[16]
  outcome: inactive
THRA (gene 7067) [20]
  outcome: inactive
[18]
  outcome: inactive
THRB (gene 7068) [19]
  outcome: inactive

## CCCCOC(=O)c1ccccc1C(=O)OCc1ccccc1
[12]
  outcome: inactive
PGR (gene 5241) [1]
  outcome: inactive
[2]
  outcome: inactive
[14]
  outcome: inactive
PGR (gene 5241) [3]
  outcome: inactive
[4]
  outcome: inactive
[5]
  outcome: inactive
